Screens from PubChem BioAssay.
D1 ag – human D1 receptor agonism; HEK293 T-REx D1 cells, calcium flux, agonist mode; activation, % at 2 µM; hit rate 1% among 360,000; AID 504660
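Inducible HEK293 T-REx D1 cells, force-coupled to calcium signalling, were plated at 4000 cells/well with tetracycline and held overnight at 30 C. After no-wash calcium dye loading, compound-evoked calcium rise over 180 s flagged agonists.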
TRHR ag – activates the human TRH receptor | TRHR cells, calcium flux fluo-8, FDSS agonist mode | activation, % at 2 µM | hit rate 0.18% among 360,000 | AID 493084
Target sequence (P34981 whole entry, looked up): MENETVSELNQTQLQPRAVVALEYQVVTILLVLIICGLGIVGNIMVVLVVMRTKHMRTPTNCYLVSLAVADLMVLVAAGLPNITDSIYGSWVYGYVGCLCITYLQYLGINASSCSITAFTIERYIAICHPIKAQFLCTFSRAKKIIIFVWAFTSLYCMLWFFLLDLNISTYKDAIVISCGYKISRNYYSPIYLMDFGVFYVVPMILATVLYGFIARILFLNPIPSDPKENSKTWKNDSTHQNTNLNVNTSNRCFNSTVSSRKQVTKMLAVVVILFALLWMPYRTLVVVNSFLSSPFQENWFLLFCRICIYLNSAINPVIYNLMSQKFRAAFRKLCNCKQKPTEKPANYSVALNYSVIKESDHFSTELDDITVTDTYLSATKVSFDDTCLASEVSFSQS
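Agonist-mode FDSS calcium read (Ex 480/Em 530, 1 s cycles) in 1536-well TRHR cells with fluo-8 dye, after 10-cycle baseline and 23 nL compound addition; TRH at EC20 (10 nM final) added afterwards for the enhancer phase.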
D1 antag – blocks dopamine activation of the human D1 receptor; activity change, negative = inhibition, % at 10 µM; hit rate 3.2% among 360,000; P21728; HEK293 TREx D1 cells, calcium flux, dopamine EC80; active compounds read low; AID 504652; in the data active means activity change below about -30%
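Cells carrying a force-coupled, tetracycline-inducible human D1 receptor report calcium flux. Each well gets a 10 s baseline, compound with 180 s monitoring, then an EC80 dopamine stimulus with a second 180 s kinetic read.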
TRHR PAM – allosteric enhancers of human TRH receptor; TRHR cells, fluo-8 calcium fluorescence, EC20 TRH enhancement; enhancement, % at 2 µM; hit rate 0.66% among 360,000; AID 493056; in the data active means enhancement above about 30%
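TRHR-expressing cells loaded with fluo-8 calcium dye were read kinetically (ex 480/em 530) during compound addition, then stimulated with an EC20 of TRH (10 nM final). Enhancement of the Gq-mediated intracellular calcium response was scored.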
D1 PAM – human D1 dopamine receptor positive modulation | AID 504651 | P21728 | hit rate 0.036% among 360,000 | potentiation, % at 10 µM | HEK293 TREx D1 cells, calcium flux, dopamine EC20 potentiation; in the data active means potentiation above about 30%
Large screens that a line does not name were inactive; ! = a repeat was not active. Shown are actives, neighbours in structure and some others; about 4.7% of the full set was active somewhere. Unless noted, no stated cut-off is given here; in the data, active means activation above about 30%; inactive means the rest.

C=CCOC(=O)C1=C(C)NC(SC)=C(C#N)C1c1cccs1 (configuration not stated)	none
OC(CN1CCN(c2cccc(Cl)c2)CC1)c1ccc(F)cc1 (configuration not stated)	none
O=C(O)c1ccccc1-c1ccccc1C(=O)Nc1ccc(-c2nc3cc(Cl)ccc3o2)cc1	D1 antag -30
Cc1cc(OC(=O)c2c(Cl)cc(Cl)cc2Cl)nc(C)n1	none
COc1cccc(NC(=O)c2sc3nc(C)c(C(=O)Nc4ccc(C)cc4C)c(-c4sccc4C)c3c2N)c1	none
COc1cc(OC)c(NC(=O)Nc2ccc3c(c2)N(C)C(=O)c2ccccc2S3)cc1Cl	none
O=C(Nc1ccc2oc(-c3ccccc3F)nc2c1)c1ccccc1Cl	D1 antag -48
Cc1ccc2scc(N3CCN(c4ccc(F)cc4)CC3)c(=O)c2c1	TRHR PAM 39
Cc1ccc(S(=O)(=O)N2CCC(=O)N(CCOC(=O)Nc3cccc(Cl)c3)CC2)cc1	D1 antag -31
COc1ccc(OC)c(S(=O)(=O)N2CCC(C(=O)N3CCN(Cc4ccccc4)CC3)CC2)c1	none
Cc1ccccc1NC(=O)CN1CCN(C)CC1	none
S=C(NCc1ccccc1)N1CCN(Cc2ccc3c(c2)OCO3)CC1	none
N#Cc1sc2nc(-c3cccs3)cc(-c3ccccc3)c2c1N	none
O=C(Nc1cccc(Cl)c1)Nc1ccon1	TRHR PAM 38.6
COc1ccc(-c2onc(C)c2C)cc1S(=O)(=O)NCc1ccc(C)o1	none
Cc1cccc(-n2ncc(C(=O)NCc3ccco3)c2C2CCN(C(=O)OC(C)(C)C)CC2)c1	none
COc1ccc(/C=N\NC(=O)CCN2CCN(c3ccccc3)CC2)cc1OC	none
CN1CCN(/N=C/c2ccc(-c3ccccc3)cc2)CC1	D1 ag 72.1, D1 antag -76.2
O=C(O)c1ccc2c(c1)C(=O)N(N1C(=O)c3ccccc3C1=O)C2=O	TRHR PAM 31
O=C(O)Cc1sc(N/N=C\c2ccncc2)nc1-c1ccccc1	D1 ag 31
CCN(CC)CCNC(=O)c1ccc2c(=O)n3nc(Nc4cccc(Cl)c4C)sc3nc2c1	D1 antag -56
O=[N+]([O-])c1cn(-c2nc(-c3ccco3)cc(C(F)(F)F)n2)cn1	D1 ag 62 (no result: D1 antag)
COc1ccc(C)cc1NC(=O)CN(C)S(=O)(=O)c1ccc2c(c1)c(=O)n(C)c(=O)n2C	D1 antag -30!
Cc1c(C(=O)NCc2ccc(F)cc2)sc2nc(-c3ccc(F)cc3)cn12	D1 antag -50
O=C(NCCc1ccccc1)c1cc(S(=O)(=O)N2CCCC2)ccc1F	none
O=C(NC1CCCCC1)c1ccc2c(c1)N(Cc1ccccc1Cl)C(=O)c1ccccc1S2	none
Cc1ccc(NC(=O)Cn2c(=O)cnc3ccccc32)cc1S(=O)(=O)N1CCCCC1	none
COc1ccccc1CNC(=O)Cn1c(=O)ccc2cc(S(=O)(=O)N3CCCC3)ccc21	none
CCC1CCCCN1CCCNC(=O)C1CCCN(c2nn3c(=O)cc(C)nc3s2)C1 (configuration not stated)	none
COc1cc(C(=S)N2CCN(c3cccc(Cl)c3)CC2)ccc1O	D1 antag -31
N=c1c2c(n(Cc3ccc(F)cc3)c3c1CCC3)CCCC2	D1 antag -30
Cc1nn(-c2ccccc2)c(Cl)c1C(=O)OC(C)C(=O)Nc1ccc2c(c1)OCO2 (configuration not stated)	D1 antag -70.7
Cc1cccc(C)c1OCC(=O)N=Nc1c(O)[nH]c2ccc(Br)cc12	none
Cc1ccc(Cl)cc1-n1ncc2c(N3CCN(Cc4ccccc4)CC3)ncnc21	D1 antag -45
O=C(Nc1ccccc1OC(F)F)c1oc2ccccc2c1COc1ccccc1	D1 ag 32
C=CCNC(=O)c1sc(-c2ccccc2)nc1C	TRHR PAM 39
Cc1cccnc1N(C(=O)Nc1cccc(Cl)c1)C1=NCC(C)(C)S1	D1 antag -31.2
COC(=O)c1cc(S(=O)(=O)NCC2CCN(Cc3cccc(F)c3)CC2)cn1C	D1 antag -39!
